The results in this text go back to PubChem BioAssay (NCATS).

The subject of one experiment is MCC-26. Description: qHTS assay to identify novel small-molecules to repurpose for Merkel cell carcinoma treatment (AID 1296009). Further: nearly all actives have a fitted effect of over 60% in size. The conditions noted are these: MCC and control cell lines, CellTiter-Glo viability, 72 h; series mostly up to 46 µM. The method, boiled down:
(§1)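 After compound transfer in DMSO, plates were kept 72 hr at 37 degree celsius. Luminescent ATP signal from CellTiter-Glo served as viability measure, normalized against DMSO and no-cell controls.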
For orientation: In qHTS, concentration-response curves come from the screen itself.

Another experiment has as its system MKL-1. Described as above. The note with it: MCC and control cell lines, CellTiter-Glo viability, 72 h; series mostly up to 46 µM. The method, boiled down:
as §1
A general note: Cellular ATP, detected with luciferase, serves as a proxy for viable cell number.

The next experiment relates to MKL-2. The description is as above. The note with it: MCC and control cell lines, CellTiter-Glo viability, 72 h; series mostly up to 46 µM. The method, boiled down:
as §1

A further experiment relates to NIH3T3. The description is as above. The conditions noted are these: MCC and control cell lines, CellTiter-Glo viability, 72 h; at 44.8 µM (top of the series) unless noted. The method in brief:
as §1

In another experiment the test system is UISO. The experiment is described as above. The note with it: MCC and control cell lines, CellTiter-Glo viability, 72 h; series mostly up to 46 µM. The method in brief: as §1
The test system of the next experiment is WaGa. Described as above. The conditions noted are these: MCC and control cell lines, CellTiter-Glo viability, 72 h; series mostly up to 46 µM. The method, boiled down:
as §1

Another experiment has as its system C33A. Description: Primary qHTS to identify gynecologic anti-cancer compounds using libraries of approved drugs and bioactive compounds (AID 1345084). Further: nearly all actives have a fitted effect of over 55% in size. Further: potency means the concentration at half of the fitted maximal effect. The note with it: Gynecologic cancer cell panel viability, ATPlite luminescence, 48 h; series mostly up to 57.5 µM. The method, boiled down: (§2)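 Cytotoxicity screen measuring ATP content by luciferase luminescence. Each compound is applied at five concentrations for 48 h at 37 C with 5% CO2.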

The subject of another experiment is CASKI. Described as above. The conditions noted are these: Gynecologic cancer cell panel viability, ATPlite luminescence, 48 h; series mostly up to 57.5 µM. The method, boiled down: as §2
Another experiment concerns Es-2. Described as above. The conditions noted are these: Gynecologic cancer cell panel viability, ATPlite luminescence, 48 h; series mostly up to 57.5 µM. The method, boiled down: as §2
The next experiment concerns HeLa. The experiment is described as above. The note with it: Gynecologic cancer cell panel viability, ATPlite luminescence, 48 h; series mostly up to 57.5 µM. The method in brief: as §2
The subject of a further experiment is Hek293T. Described as above. The conditions noted are these: Gynecologic cancer cell panel viability, ATPlite luminescence, 48 h, control line for the selectivity index; series mostly up to 57.5 µM. The method, boiled down:
as §2

The subject of the next experiment is JEG-3. The description is as above. The note with it: Gynecologic cancer cell panel viability, ATPlite luminescence, 48 h; series mostly up to 57.5 µM. The method, boiled down: as §2
A further experiment concerns OV90. The description is as above. The conditions noted are these: Gynecologic cancer cell panel viability, ATPlite luminescence, 48 h; series mostly up to 57.5 µM. The method in brief:
as §2

The subject of a further experiment is PA-1. The description is as above. The note with it: Gynecologic cancer cell panel viability, ATPlite luminescence, 48 h; series mostly up to 57.5 µM. The method, boiled down:
as §2

The subject of another experiment is SKOV3. Described as above. The conditions noted are these: Gynecologic cancer cell panel viability, ATPlite luminescence, 48 h; series mostly up to 57.5 µM. The method, boiled down: as §2
A further experiment concerns Tov-21-G. The experiment is described as above. The note with it: Gynecologic cancer cell panel viability, ATPlite luminescence, 48 h; series mostly up to 57.5 µM. The method, boiled down:
as §2

For a further experiment, the system named is Tov112D. Described as above. The conditions noted are these: Gynecologic cancer cell panel viability, ATPlite luminescence, 48 h; series mostly up to 57.5 µM. The method, boiled down: as §2
Experiment [1] in a line: Drug repurposing screens with cells derived from glioblastoma tumor samples (AID 1345199). Further: nearly all actives have a fitted effect of over 40% in size. Further: potency means the concentration at half of the fitted maximal effect. The note with it: GBM patient neurospheres viability, ATP luminescence, 48 h. The method, boiled down: (§3)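 Four patient lines of CD133+ GBM neurospheres were screened at several concentrations; hits were retested in those lines plus three slower-growing GBM lines, using 48-hour treatment and ATP-based viability.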

The test system of another experiment is astro. The description is as above. The conditions noted are these: viability, ATP luminescence, 48 h; series mostly up to 45.9 µM. The method in brief: as §3
The next experiment concerns CAOV3. The experiment in a line: Primary qHTS to identify gynecologic anti-cancer compounds using libraries of approved drugs and bioactive compounds (AID 1345084). Further: nearly all actives have a fitted effect of over 55% in size. Further: potency means the concentration at half of the fitted maximal effect. The conditions noted are these: Gynecologic cancer cell panel viability, ATPlite luminescence, 48 h; series mostly up to 57.5 µM. The method, boiled down:
as §2

[2] abbreviates: at 45.9 µM (top of the series), tumour line B.
Where [3] appears, read: at 45.9 µM (top of the series), tumour line D.
[4] abbreviates: at 46.1 µM (top of the series), tumour line C.
Setting [5] is: at 20 µM (top of the series), tumour line C.
[6] abbreviates: at 21.2 µM (top of the series), tumour line B.
Where [7] appears, read: at 21.2 µM (top of the series), tumour line D.
Where [8] appears, read: at 21.3 µM (top of the series), tumour line A.

Values joined by “and” are separate entries in the source; they are usually repeats but may differ in a detail not shown here. Identical values can stand only once. Inconclusive results are not listed. Some compounds were tested as several samples or in several runs, with calls that do not always agree. Active and inactive are the calls of the source. The call rests on the fitted dose curve; in most records, active means well fitted curve in the direction sought with a large enough effect; inconclusive means small, poorly fitted or top-dose-only effect, or another doubt; inactive means no such curve, though single readings can be large; an effect the other way counts as inactive or inconclusive.
On the % scale 0 is the no-effect control and ±100 the full control effect.

For the compound `CC(C)(O)c1ccccc1CC[C@@H](SCC1(CC(=O)O)CC1)c1cccc(/C=C/c2ccc3ccc(Cl)cc3n2)c1`, the Potency entry in the experiment with MCC-26, in the experiment with MKL-1, in the experiment on MKL-2, in the experiment on UISO, in the experiment on WaGa and in the experiment with C33A was “inactive” in each case. For the same compound, the Potency result with CASKI, in the experiment with Es-2, in the experiment on HeLa, with Hek293T, in the experiment on JEG-3 and in the experiment with OV90 was “inactive” each time. The Potency result in the experiment with PA-1, in the experiment on Tov-21-G and in the experiment on Tov112D was “inactive” in each case. In the experiment with NIH3T3, the result was inactive. In addition, the Potency entry was “inactive and 35.5 µM (active)” in the experiment on SKOV3; 20 µM (active) with astro. The activity, negative = cell killing was -2.34% (inactive) in experiment [1] (setting [2]), -14.4% (inactive) in experiment [1] (setting [3]) and -19.5% (inactive) in experiment [1] (setting [4]).

`Nc1ccc(S(=O)(=O)Nc2ccc(Cl)nn2)cc1`: the Potency entry with MCC-26, in the experiment on MKL-1, with MKL-2, with UISO, with WaGa and with C33A was “inactive” throughout. Moreover, the Potency entry in the experiment on CAOV3, in the experiment on CASKI, with Es-2, in the experiment on HeLa, in the experiment on Hek293T and with JEG-3 was “inactive” throughout. Further, the Potency result in the experiment on OV90, in the experiment with PA-1, with SKOV3, in the experiment with Tov-21-G, in the experiment on Tov112D and in the experiment on astro was “inactive” throughout. Moreover, the activity, negative = cell killing in experiment [1] (setting [5]) was -15.3% (inactive); in experiment [1] (setting [6]), -15.4% (inactive); in experiment [1] (setting [7]), -6% (inactive); in experiment [1] (setting [8]) it was -27.3% (inactive); in experiment [1] (setting [2]), -5.57% (inactive); in experiment [1] (setting [3]), -3.89% (inactive). Further, the activity, negative = cell killing in [1] (setting [4]) was -7.4% (inactive).

With `O=c1cc(CO)occ1O`, the Potency entry in the experiment with MCC-26, in the experiment on MKL-1, in the experiment with MKL-2, in the experiment with UISO, in the experiment on WaGa and in the experiment on C33A was “inactive” in each case. The Potency entry in the experiment on CAOV3, in the experiment on CASKI, with Es-2, in the experiment on HeLa, with Hek293T and with JEG-3 was “inactive” in each case. Moreover, the Potency result in the experiment on OV90, with PA-1, in the experiment with SKOV3, in the experiment with Tov-21-G, in the experiment with Tov112D and in the experiment with astro was “inactive” each time. Moreover, the activity, negative = cell killing in experiment [1] (setting [2]) was -1.08% (inactive) and -4.58% (inactive); in [1] (setting [3]) it was 14.9% (inactive) and -7.17% (inactive); in [1] (at 46 µM (top of the series), tumour line A) it was -25.5% (inactive) and -9.07% (inactive); in [1] (setting [4]), -15.8% (inactive) and 18.8% (inactive).

Turning to `CN(C)CCOC(C)(c1ccccc1)c1ccccn1` (stereo unspecified), the Potency entry in the experiment with MCC-26, with MKL-1, in the experiment on MKL-2, in the experiment with UISO, in the experiment on WaGa and with C33A was “inactive” throughout. For the same compound, the Potency result with CAOV3, in the experiment on CASKI, in the experiment on Es-2, in the experiment with HeLa, in the experiment with Hek293T and in the experiment with JEG-3 was “inactive” each time. Further, the Potency entry with OV90, with PA-1, with SKOV3, in the experiment with Tov-21-G, in the experiment on Tov112D and with astro was “inactive” throughout. For the same compound, the activity, negative = cell killing in [1] (setting [2]) is -6.13% (inactive); in experiment [1] (setting [3]), -4.11% (inactive); in experiment [1] (setting [4]) it was -0.022% (inactive). For the same compound, the Potency in experiment [1] (tumour line A) was 15.8 µM (active).

With `NS(=O)(=O)c1cc2c(cc1C(F)(F)F)NC(Cc1ccccc1)NS2(=O)=O` (stereo unspecified), the Potency entry in the experiment on MCC-26, in the experiment with MKL-1, in the experiment with MKL-2, in the experiment on UISO, with WaGa and in the experiment with C33A was “inactive” throughout. Besides, the Potency result in the experiment on CASKI, in the experiment on Es-2, in the experiment with HeLa, in the experiment on Hek293T, with JEG-3 and with PA-1 was “inactive” in each case. In addition, the Potency result with SKOV3, in the experiment on Tov-21-G, in the experiment on Tov112D and in the experiment on astro was “inactive” throughout. Moreover, the compound was classed as inactive in the experiment on NIH3T3. Further, the activity, negative = cell killing in experiment [1] (setting [5]) is -4.97% (inactive); in experiment [1] (setting [6]), -2.05% (inactive); in [1] (setting [7]), -0.808% (inactive); in experiment [1] (setting [8]) it was -15.9% (inactive).
